What all share (assay type): functional
Assay [1] has as its system Plasmodium falciparum. The assay is described as follows: GSK_TCMDC: Inhibition of Plasmodium falciparum 3D7 in whole red blood cells, using parasite LDH activity as an index of growth. Test compounds present at 2uM.
Assay [2] concerns Plasmodium falciparum. The assay is described as follows: GSK_TCMDC: Inhibition of Plasmodium falciparum Dd2 in whole red blood cells, using parasite LDH activity as an index of growth. Test compounds present at 2uM.
The subject of the next assay is HepG2. The experiment in a line: GSK_TCMDC: Percent inhibition of human HepG2 cell line. Test compounds present at 10uM.

The structures appear in SMILES notation. Where “and” joins values, the source holds several entries; their conditions need not be identical. Equal entries are not always repeated.

These results are taken from ChEMBL document CHEMBL1157539, “Thousands of chemical starting points for antimalarial lead identification” (Nature, 2010).

Broadly, the Inhibition is the change of the read-out against control, counted positive when it falls.

Consider `CCOc1cc(C)ccc1C1CCN(CCN2CCC(CNC(=O)c3ccc(-c4ccc(C(F)(F)F)cc4)cc3)CC2)CC1`, for which the results for the Inhibition in the assay on Plasmodium falciparum [1], in the assay on Plasmodium falciparum [2] and in the assay with HepG2 were 98%, 89% and 53%, respectively.
On to `CS(=O)(=O)Nc1ccc2[nH]cc(C3CCN(CCCCCNC(=O)/C=C/c4ccc(Cl)c(Cl)c4)CC3)c2c1`, for which the Inhibition with Plasmodium falciparum [1] stood at 100%; with Plasmodium falciparum [2], 0%; in the assay on HepG2, 1%.
Turning to `COc1ccc(CNCc2cccc(-c3csc(-c4nc5ccccc5[nH]4)c3)c2)cc1.O=C(O)C(F)(F)F`, the Inhibition in the assay on Plasmodium falciparum [1] was 100%; in the assay with Plasmodium falciparum [2], 22%; in the assay on HepG2 it was 17%.
As for `Br.CC1(C)NC(N)=NC(=N)N1OCCCc1cc(Cl)c(Cl)cc1Cl`, the Inhibition is given as 95% in the assay on Plasmodium falciparum [1], 96% in the assay with Plasmodium falciparum [2] and 55% in the assay on HepG2.
As to `COc1cc(C(=O)N2C(c3nccs3)C(C(=O)N(OC)C(C)c3ccccc3)CC2(CC(C)C)C(=O)OC(C)(C)C)ccc1C(C)(C)C` (configuration not stated), the Inhibition came out at 92% in the assay on Plasmodium falciparum [1], 92% with Plasmodium falciparum [2] and 12% with HepG2.
For `Cc1ccc(Nc2nc(N/N=C/c3cccc([N+](=O)[O-])c3)nc(Nc3ccccc3)n2)c(C)c1`, the Inhibition in the assay with Plasmodium falciparum [1] is on record as 91%; in the assay on Plasmodium falciparum [2], 97%; with HepG2, 9%.
Regarding `Cc1[nH]c2cc(F)ccc2c(=O)c1Cc1ccc(Cl)cc1.Cc1[nH]c2cccc(F)c2c(=O)c1Cc1ccc(Cl)cc1`, the Inhibition with Plasmodium falciparum [1] was 94% and 93%; in the assay on Plasmodium falciparum [2], 92% and 94%; in the assay on HepG2 it was 7% and 6%.
For the compound `CCOC(=O)CCCc1cc(NC2CCN(C)CC2)nc(Nc2ccc(OC)cc2)n1`, the Inhibition in the assay on Plasmodium falciparum [1] is given as 99%; with Plasmodium falciparum [2] it was 17%; in the assay on HepG2, 41%.
In the case of `CN1CCC(NCc2cccc(-c3cccc(-c4nc5cc(C(F)(F)F)ccc5[nH]4)c3)c2)CC1.O=C(O)C(F)(F)F`, the Inhibition with Plasmodium falciparum [1] is 100%; in the assay with Plasmodium falciparum [2], 100%; with HepG2, 35%.
